About 83,000 compounds went through this panel and 20% of them were active in at least one assay; those are over-represented in the sample as a whole.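 In brief: 96-well plates, 48 h treatment, single concentration, percent growth endpoint.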 Calls of active or inactive are those of the source. The calls were made as follows: active = growth percent below 10; inactive = the rest.
Tests used:
Experiment in all cases: NCI-60 one-dose screen, 48 h (100 = growth as untreated, 0 = no growth, -100 = all killed)
Details in all cases: 10 µM unless noted
NCI-H23 lung = system: NCI-H23 lung
NCI-H226 lung = system: NCI-H226 lung
NCI-H322M lung = system: NCI-H322M lung
HOP-62 NSCLC = system: HOP-62 NSCLC
NCI-H460 lung = system: NCI-H460 lung
HOP-92 NSCLC = system: HOP-92 NSCLC
NCI-H522 lung = system: NCI-H522 lung
A549/ATCC NSCLC = system: A549/ATCC NSCLC
786-0 renal = system: 786-0 renal
COLO 205 colon = system: COLO 205 colon

Measured: growth

O=C(O)COc1ccc(-c2cssc2=S)cc1
inactive: NCI-H23 lung 102% | NCI-H226 lung 99.1% | NCI-H322M lung 104% | HOP-62 NSCLC 104% | NCI-H460 lung 113% | HOP-92 NSCLC 111% | NCI-H522 lung 85.6% | A549/ATCC NSCLC 97.6% | 786-0 renal 101% | COLO 205 colon 109%

CN(C)CCCN(c1nc(C(Cl)(Cl)Cl)ns1)c1nc(C(Cl)(Cl)Cl)ns1
active: NCI-H460 lung 8.42% | HOP-92 NSCLC -0.62%
inactive: NCI-H23 lung 58.9% | NCI-H226 lung 53.9% | NCI-H322M lung 65.5% | HOP-62 NSCLC 48.4% | NCI-H522 lung 39.4% | A549/ATCC NSCLC 37.5% | 786-0 renal 42.4% | COLO 205 colon 10.2%

COc1ccc(/C=N\NC(=O)CN2CCN(c3cc4c(cc3F)c(=O)c(C(=O)N/N=C/c3ccc(OC)c(OC)c3)cn4C3CC3)CC2)cc1OC
active: NCI-H23 lung -32% | HOP-62 NSCLC 9.47% | NCI-H460 lung 3.65% | HOP-92 NSCLC -2.77% | NCI-H522 lung 7.49% | COLO 205 colon 7.74%
inactive: NCI-H226 lung 52.1% | NCI-H322M lung 11.1% | A549/ATCC NSCLC 48.6% | 786-0 renal 45.4%

O=S(=O)(NCCCNc1nccc(-n2ccc3cccnc32)n1)c1cccc(C(F)(F)F)c1
inactive: NCI-H23 lung 108% | NCI-H226 lung 104% | NCI-H322M lung 106% | HOP-62 NSCLC 112% | NCI-H460 lung 104% | HOP-92 NSCLC 106% | NCI-H522 lung 98.1% | A549/ATCC NSCLC 101% | 786-0 renal 102% | COLO 205 colon 108%

CCn1c2ccccc2c2cc(NC(=O)Nc3ccc([N+](=O)[O-])cc3C)ccc21
inactive: NCI-H23 lung 41.5% | NCI-H226 lung 74.9% | NCI-H322M lung 77.8% | HOP-62 NSCLC 49.4% | NCI-H460 lung 19.5% | HOP-92 NSCLC 57.9% | A549/ATCC NSCLC 31.5% | 786-0 renal 38.9% | COLO 205 colon 29.9%
active: NCI-H522 lung 9.7%

Cc1cccc(/C=N/Nc2cc(C)c3cccc(C)c3n2)n1
inactive: NCI-H23 lung 94.3% | NCI-H226 lung 86.9% | NCI-H322M lung 100% | HOP-62 NSCLC 110% | NCI-H460 lung 92.9% | HOP-92 NSCLC 75.5% | NCI-H522 lung 87% | A549/ATCC NSCLC 87.8% | 786-0 renal 107% | COLO 205 colon 96.2%

O=[N+]([O-])c1ccc(/C=C/C2(CCl)OCCO2)cc1
inactive: NCI-H23 lung 90.9% | NCI-H226 lung 101% | NCI-H322M lung 152% | HOP-62 NSCLC 116% | NCI-H460 lung 117% | HOP-92 NSCLC 84.2% | A549/ATCC NSCLC 105% | 786-0 renal 85.6% | COLO 205 colon 107%
active: NCI-H522 lung -15.3%

COc1cc(C2CC(c3ccc4c(c3)OCO4)=NN2C(C)=O)cc(OC)c1OC (stereo not given)
active: NCI-H322M lung -12.9% | NCI-H522 lung -29.8% | COLO 205 colon -12.8%
inactive: NCI-H23 lung 44.3% | NCI-H226 lung 52.4% | HOP-62 NSCLC 35.5% | NCI-H460 lung 10.7% | HOP-92 NSCLC 74.6% | A549/ATCC NSCLC 36% | 786-0 renal 42.1%

OB(O)c1cccc(-c2nc3ccc4[nH]ncc4c3c3c2CCCC3)c1F
inactive: NCI-H23 lung 59% | NCI-H226 lung 37.9% | NCI-H322M lung 48.1% | HOP-62 NSCLC 29.3% | NCI-H460 lung 22.2% | HOP-92 NSCLC 27.1% | NCI-H522 lung 26.9% | A549/ATCC NSCLC 47.9% | 786-0 renal 34.8% | COLO 205 colon 38.7%

CCOC(=O)c1ccc2c(c1)c1c(C)c3cccnc3c(C)c1n2C
inactive: NCI-H23 lung 56.7% | NCI-H226 lung 53.1% | NCI-H322M lung 56.9% | HOP-62 NSCLC 72.7% | NCI-H460 lung 22.5% | HOP-92 NSCLC 67.9% | NCI-H522 lung 49.1% | A549/ATCC NSCLC 67.7% | 786-0 renal 51.3% | COLO 205 colon 50.3%

COc1cc(Nc2nc(N[C@H]3CCCC[C@@H]3N)nc3cc[nH]c(=O)c23)cc(OC)c1
inactive: NCI-H23 lung 30.2% | HOP-62 NSCLC 47.6% | NCI-H460 lung 27.6% | A549/ATCC NSCLC 19.1% | 786-0 renal 40.4% | COLO 205 colon 18.8%
active: NCI-H226 lung -13.5% | NCI-H322M lung 9.42% | HOP-92 NSCLC -10.1% | NCI-H522 lung -9.29%

CCC(=O)Oc1ccc(/C(=C(/C)Cc2cccc(OC)c2)c2ccc(OCCN(C)C)cc2)cc1
inactive: NCI-H23 lung 94.2% | NCI-H226 lung 111% | NCI-H322M lung 94.5% | HOP-62 NSCLC 108% | NCI-H460 lung 90.1% | HOP-92 NSCLC 67.2% | NCI-H522 lung 87.6% | A549/ATCC NSCLC 97.7% | 786-0 renal 79.7% | COLO 205 colon 102%

COc1ccc(Nc2[nH]n3c(=O)cc(C)nc3c2C(N)=O)c(OC)c1
inactive: NCI-H23 lung 100% | NCI-H226 lung 97.4% | NCI-H322M lung 96% | HOP-62 NSCLC 85.9% | NCI-H460 lung 105% | HOP-92 NSCLC 73.1% | NCI-H522 lung 84.9% | A549/ATCC NSCLC 89.5% | 786-0 renal 99.1% | COLO 205 colon 102%

— PubChem BioAssay (NCI)
